This note sets out measurements from PubChem BioAssay AID1851 (National Center for Advancing Translational Sciences (NCATS), 2009).

The whole screen tested about 16,000 compounds, of which about 2,600 (16%) were called active. About 20% were inconclusive and are not listed. Calls follow the shape of the dose curve; as a rule, active = well fitted curve in the direction sought with a large enough effect; inconclusive = small, poorly fitted or top-dose-only effect, or effect the other way; inactive = no such curve, though single readings can be large or run the other way. Not all results are given here.
% is scaled to controls: 0 for no effect and ±100 for the full control effect.

Chain of Cytochrome P450 2D6 (Homo sapiens) (P10635 whole entry, looked up): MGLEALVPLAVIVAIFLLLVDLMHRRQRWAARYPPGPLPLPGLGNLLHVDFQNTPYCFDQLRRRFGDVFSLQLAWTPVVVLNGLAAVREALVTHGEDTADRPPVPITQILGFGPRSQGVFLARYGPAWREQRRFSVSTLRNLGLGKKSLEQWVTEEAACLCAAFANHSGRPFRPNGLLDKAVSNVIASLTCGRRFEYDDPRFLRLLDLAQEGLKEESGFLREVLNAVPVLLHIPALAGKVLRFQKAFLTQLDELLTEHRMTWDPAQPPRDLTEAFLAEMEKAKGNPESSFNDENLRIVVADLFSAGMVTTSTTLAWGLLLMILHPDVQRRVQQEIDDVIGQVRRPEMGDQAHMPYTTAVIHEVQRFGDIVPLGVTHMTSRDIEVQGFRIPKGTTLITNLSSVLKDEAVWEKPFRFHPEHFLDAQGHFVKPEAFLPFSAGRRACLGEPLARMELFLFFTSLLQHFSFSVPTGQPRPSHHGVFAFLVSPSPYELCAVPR

The test concerns the target Cytochrome P450 2D6 (Homo sapiens) (UniProt P10635). Briefly: Cytochrome panel assay with activity outcomes. To be noted: recombinant CYP, pro-luciferin dealkylation, luminescence, p450-cyp2d6; series mostly up to 57.1 µM; activity, negative = inhibition: at the top concentration.
With `O=C(CSc1nc2ccccc2c(=O)n1NC(=O)c1ccccc1)c1ccc(Cl)cc1`, the “activity, negative = inhibition” value was 1.17% (inactive).
With `Cc1cccc(Oc2coc3cc(OC(=O)c4cc5ccccc5oc4=O)ccc3c2=O)c1`, the “activity, negative = inhibition” value is 3.71% (inactive).
On the same count and under the same terms, the value for `Cc1cc2cccc(C)c2nc1SCC(=O)N(C)c1nc(-c2ccccc2)cs1` was -0.855% (inactive); that for `O=C(O)/C=C\c1ccc(Cn2ccnc2)cc1` was 0.822% [at 25.6 µM] (inactive); that for `CSc1nc(-c2ccc(C)cc2)nc(C(Cl)Cl)n1` was -0.974% (inactive).
Same read-out and setting: in the case of `Cc1cc(C=O)c(C)n1-c1ccc(N2CCCCC2)c([N+](=O)[O-])c1` it was 27.9% (inactive); in that of `Cc1nn(CCc2n[nH]c(=S)n2-c2ccc(F)c(Cl)c2)c(C)c1[N+](=O)[O-]`, -1.51% (inactive).
The same measure, in the same setting: in the case of `N[C@H](Cc1ccc(Cl)cc1)C(=O)O` it was -8.94% (inactive); in that of `Cc1ccc(S(=O)(=O)N[C@H]2COC(=O)C/C=C\[C@@H](C)[C@H](NS(=O)(=O)c3ccc(C)cc3)COC(=O)C/C=C\[C@H]2C)cc1`, 4.7% [at 11.4 µM] (inactive); in that of `CCCC(=O)NNC(=O)CCC(=O)NCc1ccccc1`, 10.5% (inactive).
Take `Cc1nn(C)c(C)c1CNC(=O)c1cnn2c1NC(c1ccccc1)CC2C(F)(F)F` (configuration not stated): the “activity, negative = inhibition” value is -20.7% (inactive).
On the same count and under the same terms, in the case of `CN1CCN(NC(=O)c2ccccc2F)CC1` it was 9.96% (inactive); in that of `COc1ccccc1CNC(=O)CCN1C(=O)COc2ccc(C)cc21`, -7.37% (inactive); in that of `CCOc1cc(/C=N/NC(=O)CNc2cccc(C)c2)ccc1OC(=O)c1ccccc1`, -19.5% (inactive).
On the same count and under the same terms, the value for `Cc1ccc2nc(NC(=O)CSCC(=O)OCC(=O)c3ccc(Br)cc3)sc2c1` was -12.5% (inactive).
Turning to `COc1cc(C(=O)Nc2cc(C(F)(F)F)ccc2Cl)cc(OC)c1OC`, the “activity, negative = inhibition” value is -5.08% (inactive).
On the same count and under the same terms, the value for `COCCn1c(=O)c(C)nc2cnc(N3CCNCC3)nc21` was -1.98% (inactive).
Still for that read-out and setting: in the case of `O=C(O)/C=C\c1cnc[nH]1` it was -4.82% (inactive).
Consider `O=C(N/C(=C/c1ccc(Br)cc1)c1nc2ccccc2[nH]1)c1ccco1`, for which the AC50 was 12.6 µM (active).
On the same count and under the same terms, in the case of `Cc1ccc(OCCOCCn2ccnc2)c(Br)c1` it was 1 µM (active).
On the same count and under the same terms, the value for `CCCCN(CC)Cc1ccc(CNC(=O)Nc2ccc(OC)cc2OC)o1` was 0.501 µM (active); that for `c1ccc(CNc2ncncc2-c2ccoc2)cc1` was 20 µM (active).
As for `C/C(=C\C1CCCCC1)C(NC(=O)c1ccc(C(F)(F)F)cc1)c1ccc(-c2ccccc2)cc1` (configuration not stated), the “activity, negative = inhibition” value was 7.77% (inactive).
Same read-out and setting: in the case of `C=CCN1C(=O)CN=C1Nc1ccccc1` it was 2.01% (inactive); in that of `Cc1ccc(C(=O)NC(=S)Nc2ccc(S(=O)(=O)N3CCN(C)CC3)cc2)cc1`, -15.3% (inactive).
Consider `CC(C)CO/N=C1/C[C@@H](O)[C@@H](O)[C@@H]2[C@@H]3C(=O)N(Cc4ccc5c(c4)OCO5)C(=O)[C@H]3CC[C@H]12`, for which the activity, negative = inhibition was -12.3% [at 11.4 µM] (inactive).
On the same count and under the same terms, in the case of `CCO/C([O-])=N/c1c[n+](N2CCOCC2)no1` it was 11.1% [at 25.6 µM] (inactive); in that of `COc1cccc(C(CC(=O)Nc2cccc3ccccc23)NC(=O)c2ccccc2)c1` (configuration not stated), -16.1% (inactive).
Regarding `CN=c1nc(-c2ccccc2)n(-c2ccccc2)s1`, the AC50 is 31.6 µM (active).
Consider `COc1ccccc1CN1CCC2(CC1)CCN(C(=O)c1c(C)noc1C)CC2`, for which the AC50 is 7.94 µM (active).
As to `CS(=O)(=O)c1nc2ccccc2n1Cc1ccccc1`, the “activity, negative = inhibition” value is -21.3% (inactive).
Turning to `Cn1c(=O)c2[nH]c(CCCc3ccc([N+](=O)[O-])cc3)nc2n(C)c1=O`, the activity, negative = inhibition was -15.3% [at 11.4 µM] (inactive).
On the same count and under the same terms, the value for `CC1=C(C(N)=O)C(c2ccccn2)n2nc(SCc3ccccc3Cl)nc2N1` (configuration not stated) was -0.385% (inactive).
For `COc1ccc(OC)c(Nc2nc(-c3cccc([N+](=O)[O-])c3)nc3ccccc23)c1`, the “activity, negative = inhibition” value is 5.17% (inactive).
As for `CCOCC(=O)Nc1c(C(=O)Nc2ccccc2OC)oc2ccccc12`, the “activity, negative = inhibition” value was 7.99% (inactive).
`CO[C@H]1COC(=O)C/C=C\[C@H](C)COC(=O)[C@@H](C)NC(=O)C/C=C\[C@@H]1C`: the activity, negative = inhibition was 10.1% [at 11.4 µM] (inactive).
Regarding `CCCn1c2c(c(O)c(C(=O)NCc3ccccc3)c1=O)CCCC2`, the AC50 was 10 µM (active).
`Cn1c(N/N=C/c2c[nH]c3ccccc23)nc2ccccc21`: the AC50 is 7.94 µM (active).
Regarding `Cc1cc(C(=O)CSc2nnc(-c3ccccc3)o2)c(C)n1CC1COc2ccccc2O1` (configuration not stated), the “activity, negative = inhibition” value is -27.4% (inactive).
On to `CCNc1ncc2nc(-c3cccs3)c(=O)n(Cc3cccs3)c2n1`, for which the “activity, negative = inhibition” value was -19.8% (inactive).
On the same count and under the same terms, in the case of `CN(C)c1ncc2nc(-c3cccs3)c(=O)n(CCc3ccccc3)c2n1` it was -3.61% (inactive); in that of `N#CCCn1c(=O)c(-c2cc(F)cc(F)c2)nc2cnc(N3CCOCC3)nc21`, 6.46% (inactive); in that of `CCCCN1C(=O)CC(Sc2ccccc2C(=O)O)C1=O` (configuration not stated), 6.44% (inactive).
Same read-out and setting: the value for `COc1ccc(C[C@@H]2c3cc(OC)c(OC)cc3CC[N@+]2(C)CCC(=O)OCCCCCOC(=O)CC[N@@+]2(C)CCc3cc(OC)c(OC)cc3[C@H]2Cc2ccc(OC)c(OC)c2)cc1OC` was -15.6% [at 25.6 µM] (inactive); that for `CC(=O)N1N=C(c2cccc([N+](=O)[O-])c2)OC1c1ccccc1Cl` (configuration not stated) was -11.9% (inactive).
The same measure, in the same setting: in the case of `Cc1ccccc1NC1=C(C(=O)c2ccccc2)N(C)S(=O)(=O)c2ccccc21` it was -1.01% (inactive).
On to `O=C(Cc1ccccc1)N/N=C/c1cc(Br)c(Br)o1`, for which the “activity, negative = inhibition” value was -11.9% (inactive).
The same measure, in the same setting: the value for `COc1cc(C2C(C(=O)OCCC#N)=C(C)NC3=C2S(=O)(=O)c2ccccc23)cc(OC)c1OC` (configuration not stated) was -6.84% (inactive).
For `CC(C)OC(=O)CC12CN(C)CC(CC(=O)OC(C)C)(CN(C)C1)C2=O`, the AC50 was 2.51 µM (active).
Consider `COc1ccc2c(c1)nc(SCC(=O)c1ccc(Br)s1)n2C`, for which the half-maximal activity concentration (AC50) was 5.01 µM (active).
On to `C[C@H](N)C(=O)OC(C)(C)Cc1ccc(Cl)cc1`, for which the AC50 is 12.6 µM (active).
For `CN(C)c1ccc(-c2cc(-n3ccnc3)ncn2)cc1`, the AC50 was 7.94 µM (active).
`CN(C)C(=O)Oc1cccc([N+](C)(C)C)c1`: the “activity, negative = inhibition” value was 3.32% (inactive).
With `CCCCCCCCCCCC1=C(O)C(=O)C=C(O)C1=O`, the AC50 is 2 µM (active).
For `CCCn1c(=O)c2c(ncn2C)n(CCC)c1=O`, the “activity, negative = inhibition” value was 2.92% (inactive).
Same read-out and setting: in the case of `c1cncc(CNc2cc(-c3ccoc3)ncn2)c1` it was -8.57% (inactive).
With `CCOC(=O)CCN1C(=O)[C@H]2[C@H]3[C@H](O)[C@H](O)C/C(=N/OC[C@@H](O)COCc4ccco4)[C@@H]3CC[C@@H]2C1=O`, the “activity, negative = inhibition” value was 7.94% [at 11.4 µM] (inactive).
Take `Cc1sc(NC(=O)c2ccco2)c(C(c2ccncc2)N2CCOCC2)c1C` (configuration not stated): the “activity, negative = inhibition” value was -27% (inactive).
For `COc1ccccc1C(=O)N/C(=C/c1ccc(Br)cc1)C(=O)NCC(=O)O`, the “activity, negative = inhibition” value is -11.1% (inactive).
With `N#C/C(=C/c1ccc(N2CCCC2)c([N+](=O)[O-])c1)c1nc2ccccc2[nH]1`, the AC50 is 0.2 µM (active).
Regarding `COc1cc(/C=C(\C#N)C(N)=O)cc(CSc2nc3ccccc3s2)c1O`, the AC50 is 0.0251 µM (active).
In the case of `N#Cc1cc2[nH]c(=O)c(=O)[nH]c2cc1[N+](=O)[O-]`, the “activity, negative = inhibition” value was 3.7% (inactive).
On to `N#Cc1ccc(C(c2nnnn2Cc2ccccc2)N2CCCC2)cc1` (configuration not stated), for which the concentration at half-maximal activity (AC50) was 7.94 µM (active).
In the case of `Cc1ccc(OCCCC(=O)NCc2ccco2)cc1`, the “activity, negative = inhibition” value is 7.23% (inactive).
Take `COC1(OC)N=C(NC(=O)Nc2ccccc2)C2(C#N)C(c3ccccc3)C12C#N` (configuration not stated): the “activity, negative = inhibition” value was 0.403% (inactive).
Still for that read-out and setting: the value for `N#C/C(=C/N1CCOCC1)c1ccccc1` was -8.97% (inactive); that for `CC(C)NC(=O)CSc1nnc(C2CC2)n1-c1ccccc1` was -9.8% (inactive); that for `CCOCCCNC(=O)C1CCN(S(=O)(=O)N2CC(C)CC(C)C2)CC1` (configuration not stated) was -0.643% (inactive).
As for `COCCn1c(=O)c(-c2cccc(Cl)c2)nc2cncnc21`, the “activity, negative = inhibition” value was -8.21% (inactive).
As to `COc1ccc(NC(=O)N2CCCC3(CCN(C(=O)c4cc(C(F)(F)F)cc(C(F)(F)F)c4)CC3)C2)cc1`, the “activity, negative = inhibition” value is 3.95% (inactive).
Regarding `O=[N+]([O-])c1ccc(C=Nc2ccc(Cl)cc2Cl)s1`, the “activity, negative = inhibition” value is -27.5% (inactive).
Take `C=C1C(=O)O[C@@H]2[C@H]3O[C@]3(C)CCC=C(C)CC[C@@H]12`: the “activity, negative = inhibition” value is 2.63% (inactive).
